{
  "source": "PubChem BioAssay (NCATS)",
  "key": {"Tov-21-G": {"test_system": "Tov-21-G", "assay": "Primary qHTS to identify gynecologic anti-cancer compounds using libraries of approved drugs and bioactive compounds (AID 1345084); note: nearly all actives have a fitted effect of over 55% in size", "settings": "Gynecologic cancer cell panel viability, ATPlite luminescence, 48 h; series mostly up to 57.5 µM", "method_in_brief": "(§1)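 Five-point cytotoxicity, 48 h drug exposure at 37 C, 5% CO2, on cells seeded 16 h beforehand. ATP content read by ATPlite luminescence.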"}, "Tov112D": {"test_system": "Tov112D", "assay": "Primary qHTS to identify gynecologic anti-cancer compounds using libraries of approved drugs and bioactive compounds (AID 1345084)", "settings": "Gynecologic cancer cell panel viability, ATPlite luminescence, 48 h; series mostly up to 57.5 µM", "method_in_brief": "as §1"}},
  "note": "Results filed as inconclusive are left out. Where a call stands in place of a potency, no number is given. Values without a mark were called inactive. Activity calls are given as the source filed them. Calls come from the whole dose curve; as a rule, active = well fitted cell-killing curve with a large enough effect; inconclusive = small, poorly fitted or top-dose-only effect, or effect the other way; inactive = flat fitted curve, though single readings scatter.",
  "data": [
    {"smiles": "CC(NC(=O)Cc1cc(F)cc(F)c1)C(=O)NC1C(=O)N(C)c2ccccc2-c2ccccc21", "note": "(stereo unspecified)", "values": [
      {"measurement": "Potency", "setting": "Tov-21-G", "result": "inactive"},
      {"measurement": "Potency", "setting": "Tov112D", "result": "inactive"}
    ]},
    {"smiles": "Cc1nc(N2CCN(C(=O)c3ccco3)CC2)c2c3c(sc2n1)CCCC3", "values": [
      {"measurement": "Potency", "setting": "Tov-21-G", "result": "inactive"},
      {"measurement": "Potency", "setting": "Tov112D", "result": "inactive"}
    ]},
    {"smiles": "CN(C)CCOc1cc(NS(=O)(=O)c2c(Cl)cc(C(F)(F)F)cc2Cl)ccc1Cl", "values": [
      {"measurement": "Potency", "setting": "Tov-21-G", "result": "inactive"},
      {"measurement": "Potency", "setting": "Tov112D", "result": "inactive"}
    ]},
    {"smiles": "C=C(C)C1CCC2(C(=O)O)CCC3(C)C(CCC4C5(C)C(C=O)C(O)C(C)(C)C5CCC43C)C12", "note": "(stereo unspecified)", "values": [
      {"measurement": "Potency", "setting": "Tov-21-G", "result": "inactive"},
      {"measurement": "Potency", "setting": "Tov112D", "result": "inactive"}
    ]},
    {"smiles": "Cc1cc2sc(NC(=O)Cc3ccccc3)nc2cc1Cl", "values": [
      {"measurement": "Potency", "setting": "Tov-21-G", "result": "inactive"},
      {"measurement": "Potency", "setting": "Tov112D", "result": "inactive"}
    ]},
    {"smiles": "COc1ccc(NC(=O)c2ccc(-c3ccc(-c4nnc(C)o4)cc3C)cc2)cc1N1CCN(C)CC1", "values": [
      {"measurement": "Potency", "setting": "Tov-21-G", "result": "inactive"},
      {"measurement": "Potency", "setting": "Tov112D", "result": "inactive"}
    ]},
    {"smiles": "COc1cc2ncnc(Oc3ccc(CC(=O)Nc4cnn(C(C)C)c4)cc3)c2cc1OC", "values": [
      {"measurement": "Potency", "setting": "Tov-21-G", "result": "inactive"},
      {"measurement": "Potency", "setting": "Tov112D", "result": "inactive"}
    ]},
    {"smiles": "Cc1c(C2=CCN(C(=O)N(C)C(C)C)CC2)nnn1-c1cccnc1F", "values": [
      {"measurement": "Potency", "setting": "Tov-21-G", "result": "inactive"},
      {"measurement": "Potency", "setting": "Tov112D", "result": "inactive"}
    ]},
    {"smiles": "CC1(C)Oc2ncnc(N)c2N=C1c1ccc(C23CCC(CC(=O)O)(CC2)CC3)cc1", "values": [
      {"measurement": "Potency", "setting": "Tov-21-G", "result": "inactive"},
      {"measurement": "Potency", "setting": "Tov112D", "result": "inactive"}
    ]},
    {"smiles": "O=C(O)CCc1nccc2c1[nH]c1ccccc12", "values": [
      {"measurement": "Potency", "setting": "Tov-21-G", "result": "inactive"},
      {"measurement": "Potency", "setting": "Tov112D", "result": "inactive"}
    ]},
    {"smiles": "c1cc(NCCc2c[nH]c3ccccc23)cc(Nc2ccncc2)c1", "values": [
      {"measurement": "Potency", "setting": "Tov-21-G", "result": "inactive"},
      {"measurement": "Potency", "setting": "Tov112D", "result": "inactive"}
    ]},
    {"smiles": "CC(=O)Nc1cccc(-c2csc(Nc3cc(C)ccn3)n2)c1", "values": [
      {"measurement": "Potency", "setting": "Tov-21-G", "result": "inactive"},
      {"measurement": "Potency", "setting": "Tov112D", "result": "inactive"}
    ]},
    {"smiles": "O=C(N[C@@H]1CCCc2c1cnn2-c1ccc(F)cc1F)c1ccccn1", "values": [
      {"measurement": "Potency", "setting": "Tov-21-G", "result": "inactive"},
      {"measurement": "Potency", "setting": "Tov112D", "result": "inactive"}
    ]},
    {"smiles": "Clc1ccc(Nc2nc3ccccc3c3nc(C4CCCCC4)[nH]c23)cc1Cl", "values": [
      {"measurement": "Potency", "setting": "Tov-21-G", "result": "inactive"},
      {"measurement": "Potency", "setting": "Tov112D", "result": "inactive"}
    ]},
    {"smiles": "CC1(C)CC[C@]2(C(=O)O)[C@H](O)C[C@]3(C)C(=CCC4[C@@]5(C)CC[C@H](O[C@@H]6O[C@H](CO[C@@H]7OC[C@H](O)[C@H](O)[C@H]7O[C@@H]7OC[C@H](O)[C@H](O)[C@H]7O)[C@@H](O)[C@H](O)[C@H]6O)C(C)(C)C5CC[C@]43C)[C@@H]2C1", "note": "(stereo partly specified)", "values": [
      {"measurement": "activity change, negative = cytotoxicity", "setting": "Tov-21-G", "result": "4.39% [at 11.6 µM]"},
      {"measurement": "activity change, negative = cytotoxicity", "setting": "Tov112D", "result": "15.2% [at 11.6 µM]"}
    ]},
    {"smiles": "O=C(COc1ccc2ccccc2c1Br)Nc1cccnc1", "values": [
      {"measurement": "Potency", "setting": "Tov-21-G", "result": "inactive"},
      {"measurement": "Potency", "setting": "Tov112D", "result": "inactive"}
    ]},
    {"smiles": "CCCCCCCOc1cc2c(cc1/C(C)=C/c1ccc(C(=O)O)cc1)C(C)(C)CCS2(=O)=O", "values": [
      {"measurement": "Potency", "setting": "Tov-21-G", "result": "inactive"},
      {"measurement": "Potency", "setting": "Tov112D", "result": "inactive"}
    ]},
    {"smiles": "OC1CCC(Nc2nc(-c3ccccc3)nc3[nH]ccc23)CC1", "note": "(stereo unspecified)", "values": [
      {"measurement": "Potency", "setting": "Tov-21-G", "result": "inactive"},
      {"measurement": "Potency", "setting": "Tov112D", "result": "inactive"}
    ]}
  ]
}
